A selection: hits, their analogues and other compounds. The true share with any hit is near 4.1%.
CHT PAM: CHT positive allosteric modulators, primary screen, cell-based, membrane potential dye, choline EC20; High affinity choline transporter 1 (Homo sapiens), Q9GZV3; CHT-expressing cells; hits give high values; LV-AA mutant CHT in HEK293 cells; B-score at 10 µM; actives 0.49% (n = 310,000); AID 488977, 2010;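 active means initial fluorescence not abnormally high and integrated response B-score, plate-corrected, over 3 SD above library mean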
Target sequence (Q9GZV3 whole entry, looked up): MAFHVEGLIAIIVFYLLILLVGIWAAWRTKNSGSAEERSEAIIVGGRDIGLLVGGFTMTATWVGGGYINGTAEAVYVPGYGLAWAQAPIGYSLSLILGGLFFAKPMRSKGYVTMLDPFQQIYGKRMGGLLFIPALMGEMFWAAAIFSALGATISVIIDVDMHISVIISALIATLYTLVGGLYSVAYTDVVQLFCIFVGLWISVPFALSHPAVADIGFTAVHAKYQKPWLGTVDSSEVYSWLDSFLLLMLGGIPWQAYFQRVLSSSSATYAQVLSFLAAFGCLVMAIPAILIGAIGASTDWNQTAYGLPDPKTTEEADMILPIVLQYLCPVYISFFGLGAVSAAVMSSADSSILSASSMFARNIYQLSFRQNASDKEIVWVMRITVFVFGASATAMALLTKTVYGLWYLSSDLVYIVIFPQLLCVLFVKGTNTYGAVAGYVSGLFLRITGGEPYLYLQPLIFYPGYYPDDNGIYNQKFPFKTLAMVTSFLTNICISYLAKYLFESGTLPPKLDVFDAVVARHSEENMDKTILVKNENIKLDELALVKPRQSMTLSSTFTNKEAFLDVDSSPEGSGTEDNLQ
SUMO Mot1 rescue: yeast Mot1-301 growth rescue at high temperature, primary screen, SUMOylation pathway inhibitor project, S. cerevisiae, ATP luminescence, 38.5C; S. cerevisiae Mot1-301 growth rescue; percent above DMSO median, 100 means doubled; growth rescue, % at 18.8 µM; actives 1% (n = 320,000);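 active means every valid replicate shows activation above 250% relative to neutral control wells; inactive means the rest, any valid replicate at or below 250%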;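 further: OY570 slx delta 5 strain wells were the positive control but not used for scaling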
MEKK2wt PB1 HTS: modulators of MEK5 binding to wildtype MEKK2, primary screen, biochemical, multiplex bead flow cytometry, Alexa488-MEK5; Alexa488-MEK5 binding to MEKK2 WT; actives lie on both sides; binding response (% of control), % at 10 µM; actives 1.1% (n = 290,000); in the data active means binding response below about 67% or above about 130%
MEKK3 PB1 HTS: modulators of MEKK3-MEK5 PB1 binding, primary screen, biochemical, wildtype MEKK3, multiplex bead flow cytometry, Alexa488-MEK5. actives 1.4% (n = 290,000). Mitogen-activated protein kinase kinase kinase 3 (Homo sapiens), Q99759. bead-based flow cytometry, Alexa488-MEK5 binding to MEKK3; actives lie on both sides; 0 = blocked by unlabeled MEK5, 100 = vehicle. binding response (% of control), % at 10 µM;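 active means binding response more than 3 SD above or below the average of its plate-row segment, actives on both sides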;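 further: Alexa488 bead fluorescence after subtracting the streptavidin-only scavenger bead signal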
CHT block: inhibitors of human choline transporter CHT | High affinity choline transporter 1 (Homo sapiens), Q9GZV3 | CHT-expressing cells, membrane potential dye, choline response; hits give low values | B-score at 10 µM | actives 0.86% (n = 310,000) | AID 488975, 2010;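 active means B-score over 3 SD under the library average, and starting fluorescence ratio not unusually high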;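 further: choline stimulus applied at its EC90 after an EC20 pre-addition; B-score computed on integrated fluorescence ratio after choline addition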
MEKK2 mut-MEK5: MEK5 binding signal on mutant MEKK2 PB1, primary screen, biochemical, multiplex bead flow cytometry, Alexa488-MEK5; Alexa488-MEK5 binding to MEKK2 mutant; actives 0.35% (n = 290,000); percent response, % at 10 µM; AID 1530, 2009; in the data active means percent response above about 24%, passing the limit was not always enough
MEKK2wt confirm: modulators of MEK5 binding to wildtype MEKK2, confirmation, biochemical, single concentration, multiplex bead flow cytometry; shares compounds with MEKK3 PB1 HTS; Alexa488-MEK5 binding to MEKK2 WT; actives lie on both sides; binding response (% of control), % at 10 µM; actives 2.4% (n = 5,900); in the data active means binding response below about 16% or above about 210%; inactive means in between
MEKK2mut confirm: mutant MEKK2 PB1-MEK5 binding signal retest – biochemical, single concentration, multiplex bead flow cytometry, confirmation | shares compounds with MEKK3 PB1 HTS | Alexa488-MEK5 binding to MEKK2 mutant | percent response, % at 10 µM | actives 2% (n = 5,900) | AID 1893, 2009; in the data active means percent response mostly above about 71%, no sharp cut-off; inactive means mostly below about 38%;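 further: higher means compound restores mutant binding toward wildtype level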
MEKK3 confirm: MEKK3 wild-type PB1 binding to MEK5, inhibitors, confirmation, biochemical, bead multiplex flow cytometry, single concentration, wildtype; shares compounds with MEKK3 PB1 HTS; Alexa488-MEK5 binding to MEKK3; hits give low values; binding response (% of control), % at 10 µM; actives 1.8% (n = 5,900);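 active means binding response below 72% of control, or above a set upper limit, though filed actives all read lower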;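 further: 100% = DMSO only wells and 0% = binding blocked by excess unlabeled MEK5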
An asterisk follows results filed as active; [ ] = another dose, or the depositor's remark.

CCOP(=O)(OCC)C(NC(=O)C(F)(F)F)c1ccccc1 (centres undefined) was read as CHT PAM inactive, SUMO Mot1 rescue 4.4, MEKK2wt PB1 HTS 109.0, MEKK3 PB1 HTS 137.0*, CHT block inactive, MEKK2 mut-MEK5 1.0, MEKK2wt confirm 100.0, MEKK2mut confirm -14.0 and MEKK3 confirm 101.0.
For CC(Nc1ccccc1)c1ccncc1 (centres undefined) the results were CHT PAM inactive, SUMO Mot1 rescue -0.1, MEKK2wt PB1 HTS 124.0, MEKK3 PB1 HTS 133.0*, CHT block inactive, MEKK2 mut-MEK5 6.0, MEKK2wt confirm 102.0, MEKK2mut confirm -26.0 and MEKK3 confirm 98.0.
For N=c1n(CCO)c2ccccc2n1CCOc1ccc(Cl)cc1Cl the results were CHT PAM inactive, SUMO Mot1 rescue -1.9, MEKK2wt PB1 HTS 148.0*, MEKK3 PB1 HTS 113.0, CHT block inactive, MEKK2 mut-MEK5 18.0, MEKK2wt confirm 132.0, MEKK2mut confirm 19.0 and MEKK3 confirm 108.0.
For O=C(CSc1nnc2ccccn12)Nc1nsc(-c2ccccc2)n1 the results were CHT PAM inactive, SUMO Mot1 rescue 4.2, MEKK2wt PB1 HTS 95.0, MEKK3 PB1 HTS 99.0, CHT block inactive and MEKK2 mut-MEK5 -2.0.
`CCOC(=O)c1cc(C)n(CCc2ccccc2)c1C` gave CHT PAM inactive, SUMO Mot1 rescue 423.0, MEKK2wt PB1 HTS 105.0, MEKK3 PB1 HTS 104.0, CHT block inactive and MEKK2 mut-MEK5 6.0.
CN1CCN(C(=O)c2cc([N+](=O)[O-])cc([N+](=O)[O-])c2)CC1 was read as CHT PAM inactive, SUMO Mot1 rescue 6.1, MEKK2wt PB1 HTS 98.0, MEKK3 PB1 HTS 98.0, CHT block inactive and MEKK2 mut-MEK5 -2.0.
CN(C)c1ccc(/C=N/NC(=O)c2ccco2)cc1 was read as CHT PAM inactive, SUMO Mot1 rescue 66.8, MEKK2wt PB1 HTS 111.0, MEKK3 PB1 HTS 130.0*, CHT block inactive, MEKK2 mut-MEK5 1.0, MEKK2wt confirm 102.0, MEKK2mut confirm 6.0 and MEKK3 confirm 104.0.
`Oc1ccc(N=Nc2cccc(Cl)c2)cc1C=Nc1ccc(N2CCOCC2)cc1` gave MEKK2wt PB1 HTS 100.0, MEKK3 PB1 HTS 97.0 and MEKK2 mut-MEK5 4.0.
Screening COc1cccc(NC(=O)c2ccnc(N3CCC(C(=O)NCc4ccccc4OC)CC3)c2)c1 returned CHT PAM inactive, SUMO Mot1 rescue 6.1, MEKK2wt PB1 HTS 105.0, MEKK3 PB1 HTS 100.0, CHT block inactive and MEKK2 mut-MEK5 1.0.
Screening Cc1cc(OCCOCCNCc2ccccc2)ccc1C(C)C returned CHT PAM inactive, SUMO Mot1 rescue 36.0, MEKK2wt PB1 HTS 134.0*, MEKK3 PB1 HTS 109.0, CHT block inactive, MEKK2 mut-MEK5 6.0, MEKK2wt confirm 100.0, MEKK2mut confirm -4.0 and MEKK3 confirm 103.0.
`CCN(CC(=O)Nc1c(F)cccc1F)C(=O)COc1ccc2c(C)cc(=O)oc2c1` gave CHT PAM inactive, SUMO Mot1 rescue 17.1, MEKK2wt PB1 HTS 44.0*[inhibitor], MEKK3 PB1 HTS 41.0*[inhibitor], CHT block inactive, MEKK2 mut-MEK5 -14.0, MEKK2wt confirm 96.0, MEKK2mut confirm -6.0 and MEKK3 confirm 100.0.
Cc1cc(=O)[nH]c(SCC(=O)Nc2ccc(Br)cc2)c1C#N was read as CHT PAM inactive, SUMO Mot1 rescue -6.0, MEKK2wt PB1 HTS 105.0, MEKK3 PB1 HTS 104.0, CHT block inactive and MEKK2 mut-MEK5 0.0.
CCc1ccc(C(C(=O)NCCOC)N(C(=O)Cn2nnc3ccccc32)c2cccnc2)cc1 (centres undefined) was read as CHT PAM inactive, SUMO Mot1 rescue 44.8, MEKK2wt PB1 HTS 2.0*[inhibitor], MEKK3 PB1 HTS 2.0*[inhibitor], CHT block inactive, MEKK2 mut-MEK5 5.0, MEKK2wt confirm 102.0, MEKK2mut confirm -1.0 and MEKK3 confirm 101.0.
Cc1c(C)n(C)c2ccc(C(=O)Nc3cccc4ccccc34)cc12 was read as CHT PAM inactive, SUMO Mot1 rescue 68.5, MEKK2wt PB1 HTS 112.0, MEKK3 PB1 HTS 116.0, CHT block inactive and MEKK2 mut-MEK5 16.0.
For COc1ccc(C(=O)O)cc1S(=O)(=O)Nc1ccccc1C(=O)NCc1ccc2c(c1)OCO2 the results were SUMO Mot1 rescue -5.6.
`CC(C)CCN(C(=O)Nc1ccc(Cl)cc1)C1CCN(C(C)C)CC1` gave CHT PAM inactive, SUMO Mot1 rescue 24.5, MEKK2wt PB1 HTS 101.0, MEKK3 PB1 HTS 96.0, CHT block inactive and MEKK2 mut-MEK5 -5.0.
`OCCOCCOc1ccc(-c2nn[nH]n2)cc1` gave CHT PAM inactive, SUMO Mot1 rescue 51.0, MEKK2wt PB1 HTS 97.0, MEKK3 PB1 HTS 74.0*[inhibitor], CHT block inactive, MEKK2 mut-MEK5 -1.0, MEKK2wt confirm 101.0, MEKK2mut confirm 1.0 and MEKK3 confirm 94.0.
C=CCNC(=O)/C=C/c1c(F)cccc1Cl was read as CHT PAM inactive, MEKK2wt PB1 HTS 109.0, MEKK3 PB1 HTS 184.0*, CHT block inactive, MEKK2 mut-MEK5 1.0, MEKK2wt confirm 100.0, MEKK2mut confirm -1.0 and MEKK3 confirm 105.0.

High-throughput results deposited in PubChem by several laboratories.
